“And” between values parts separate entries of the source, which are not always exact repeats. Equal entries are not always repeated. Results filed as inconclusive are left out. The source made the active and inactive calls. Unless noted, calls come from the whole dose curve; as a rule, active = well fitted curve in the direction sought with a large enough effect; inconclusive = small, poorly fitted or top-dose-only effect, or another doubt; inactive = no such curve, though single readings can be large; an effect the other way counts as inactive or inconclusive.
Legend:
[1] = target: Cellular tumor antigen p53 (Homo sapiens) (UniProt P04637); test: Primary qHTS for small molecule compounds that upregulate eGFP-tagged delta133p53alpha (in N-terminal) cells. (AID 2060322); settings: NCI-H358 eGFP-delta133p53alpha fluorescence, 24 h; activation: stronger effect = higher value;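 note: series mostly up to about 56 µM; 0% = DMSO vehicle and 100% = reference activator; nearly all actives have a fitted effect of over 75% in size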
In short: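 NCI-H358 cells pre-induced 24 h with 10 ng/ml doxycycline to express N-terminal eGFP-delta133p53alpha, then dosed 24 h at 37C without doxycycline; fixed, Hoechst-stained, GFP intensity by laser scanning cytometry, normalized to DMSO (0%) and 57.5 uM 5-azacytidine (100%).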

[2] = BET inhibitor-based combinations targeting novel dependencies in MECOM-rearranged (r) AML: SET-2 cell line (AID 2202231); settings: SET-2 AML cells viability, CellTiter-Glo luminescence, 48 h; viability: stronger effect = lower value, concentration not given here; note: nearly all actives have a fitted effect of over 35% in size; note: potency is the fitted concentration of half-maximal effect;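 for viability: plate controls were DMSO treated cells for no effect and wells without cells for full effect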
In short: (§1)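 Luminescent ATP readout (CellTiter-Glo) after 48 hr drug exposure gives viability. Curves span 11 concentrations and are normalized to DMSO and empty wells. Activity is reported as area under the curve and its Z-transform within each cell line.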

[3] = BET inhibitor-based combinations targeting novel dependencies in MECOM-rearranged (r) AML: OCI-AML3 cell line (AID 2202232); settings: Potency: OCI-AML3 viability; note: nearly all actives have a fitted effect of over 35% in size; note: potency is the fitted concentration of half-maximal effect
In short: as §1

[4] = BET inhibitor-based combinations targeting novel dependencies in MECOM-rearranged (r) AML: MV-4-11 cell line (AID 2202233); note: nearly all actives have a fitted effect of over 45% in size; note: potency is the fitted concentration of half-maximal effect
In short: (§2)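 Luminescent ATP readout (CellTiter-Glo, 15 min at room temperature) after 48 hr drug exposure gave viability. Dose-response curves, normalized to DMSO and empty-well controls, were summarized as area under the curve and its mean-centred Z-score.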

[5] = BET inhibitor-based combinations targeting novel dependencies in MECOM-rearranged (r) AML: HNT-34 cell line (AID 2202234); note: nearly all actives have a fitted effect of over 35% in size; note: potency is the fitted concentration of half-maximal effect
In short: as §2

[6] = BET inhibitor-based combinations targeting novel dependencies in MECOM-rearranged (r) AML: UCSD-AML1 cell line (AID 2202235); note: nearly all actives have a fitted effect of over 40% in size; note: potency is the fitted concentration of half-maximal effect
In short: as §2

[7] = BET inhibitor-based combinations targeting novel dependencies in MECOM-rearranged (r) AML: AML-194 cell line (AID 2202237; note: nearly all actives have a fitted effect of over 40% in size; note: potency is the fitted concentration of half-maximal effect)
In short: as §1

[8] = BET inhibitor-based combinations targeting novel dependencies in MECOM-rearranged (r) AML: AML-191 cell line (AID 2202236; note: nearly all actives have a fitted effect of over 35% in size; note: potency is the fitted concentration of half-maximal effect)
In short: as §1

[9] = target: Cellular tumor antigen p53 (Homo sapiens) (UniProt P04637); test: Primary qHTS for small molecule compounds that upregulate eGFP-tagged delta133p53alpha (in C-terminal) cells. (AID 2060324);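 note: 0% = DMSO wells and 100% = 57.5 µM 5-azacytidine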
In short: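 In this qHTS, GFP-tagged delta133p53alpha levels are measured in fixed NCI-H358 cells after 24 h compound exposure at 37 °C. The cells are pre-induced with 100 ng/ml doxycycline, and signal is normalized to DMSO-treated wells as 0%.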

[10] = target: Aldehyde dehydrogenase, mitochondrial (Homo sapiens) (UniProt P05091); test: qHTS for Inhibitors of the Aldehyde Dehydrogenase Family (ALDH2) Validation screens (AID 2061302; active = well fitted inhibition curve with a large enough effect; title and protocol of this record describe different tests;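 note: plate controls were DMSO vehicle for no effect and maximal DPI positive control response for full effect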)
[11] = qHTS for Inhibitors of the Aldehyde Dehydrogenase Family (ALDH1A2, ALDH1A3, ALDH2, ALDH3A1) (AID 2061307); note: % is set by controls: 0 for no effect and ±100 for the full control effect; nearly all actives have a fitted effect of over 50% in size
[12] = target: Retinaldehyde dehydrogenase 3 (Homo sapiens) (UniProt P47895); test: qHTS for Inhibitors of the Aldehyde Dehydrogenase Family (ALDH1A3) Confirmatory screens (AID 2061311); note: nearly all actives have a fitted effect of over 60% in size; note: potency is the fitted concentration of half-maximal effect
[13] = target: Retinal dehydrogenase 2 (Homo sapiens) (UniProt O94788); test: qHTS for Inhibitors of the Aldehyde Dehydrogenase Family (ALDH1A2) Confirmation screens (AID 2061314); note: % is set by controls: 0 for no effect and ±100 for the full control effect; nearly all actives have a fitted effect of over 65% in size
[14] = target: Retinaldehyde dehydrogenase 3 (Homo sapiens) (UniProt P47895); test: qHTS for Inhibitors of the Aldehyde Dehydrogenase Family (ALDH1A3) Validation screen (AID 2061312); note: % is set by controls: 0 for no effect and ±100 for the full control effect; nearly all actives have a fitted effect of over 45% in size
[15] = target: Aldehyde dehydrogenase, mitochondrial (Homo sapiens) (UniProt P05091); test: qHTS for Inhibitors of the Aldehyde Dehydrogenase Family (ALDH2) Confirmatory screens (AID 2061303; active = well fitted inhibition curve with a large enough effect; title and protocol of this record describe different tests; note: % is set by controls: 0 for no effect and ±100 for the full control effect; nearly all actives have a fitted effect of over 45% in size)
[16] = target: Aldehyde dehydrogenase, mitochondrial (Homo sapiens) (UniProt P05091); test: qHTS for Inhibitors of the Aldehyde Dehydrogenase Family (ALDH2) Primary screen (AID 2061308);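 note: plate controls were vehicle for no effect and reference inhibitor for full effect; nearly all actives have a fitted effect of over 55% in size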
[17] = target: Retinaldehyde dehydrogenase 3 (Homo sapiens) (UniProt P47895); test: qHTS for Inhibitors of the Aldehyde Dehydrogenase Family (ALDH1A3) Primary screen (AID 2061315);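 note: plate controls were DMSO vehicle for no effect and reference inhibitor for full effect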

Sequence of Cellular tumor antigen p53 (Homo sapiens) (P04637 whole entry, looked up): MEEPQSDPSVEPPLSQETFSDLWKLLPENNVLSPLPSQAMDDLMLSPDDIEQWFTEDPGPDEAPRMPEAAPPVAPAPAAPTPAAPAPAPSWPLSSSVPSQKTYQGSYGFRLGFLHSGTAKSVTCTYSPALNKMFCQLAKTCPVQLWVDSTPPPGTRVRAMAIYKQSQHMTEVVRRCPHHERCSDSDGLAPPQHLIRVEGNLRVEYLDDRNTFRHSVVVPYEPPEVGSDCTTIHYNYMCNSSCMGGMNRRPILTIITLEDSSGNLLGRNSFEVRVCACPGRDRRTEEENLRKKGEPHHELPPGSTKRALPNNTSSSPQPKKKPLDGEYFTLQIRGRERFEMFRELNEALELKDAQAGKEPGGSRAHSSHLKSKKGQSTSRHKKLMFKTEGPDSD

COc1ccc(C(=O)c2c(C)n(CCN3CCOCC3)c3ccccc23)cc1
active: Potency [2] 8.33 µM | Potency [3] 3.72 µM | Potency [4] 2.63 µM | Potency [5] 2.35 µM | Potency [6] 1.86 µM | Potency [7] 1.48 µM
inactive: activation [1] 1.02%

N=c1c2c(-c3ccccc3)c(-c3ccccc3)n(Cc3ccccc3)c2ncn1C1CCC(O)CC1 (stereo not given)
inactive: activation [1] 11.7%
active: Potency [2] 1.32 µM | Potency [3] 8.33 µM | Potency [4] 0.742 µM | Potency [5] 2.63 µM | Potency [6] 1.32 µM | Potency [8] 2.63 µM | Potency [7] 4.68 µM

COc1ccc2c(c1O)-c1cccc3c1[C@@H](C2)N(C)CC3
inactive: Potency [9] | Potency [10]

C[C@]12Cc3cn[nH]c3C[C@@H]1CC[C@@H]1[C@@H]2CC[C@@]2(C)[C@H]1CC[C@]2(C)O
inactive: activation [1] -21.8% | Potency [3] | Potency [6] | Potency [8]

COC1(CS(=O)c2ccccc2)CCN(CCc2c[nH]c3ccc(F)cc23)CC1 (stereo not given)
inactive: activation [1] -25% | Potency [8] | Potency [7]
active: Potency [3] 14.8 µM

O=S(=O)(CC1CS1)c1ccc(Oc2ccccc2)cc1 (stereo not given)
active: Potency [3] 16.6 µM | Potency [4] 11.8 µM
inactive: activation [1] -10.4%

Fc1ccc(C(OCCN2CCN(CCCc3ccccc3)CC2)c2ccc(F)cc2)cc1
inactive: activation [1] 0.57% and -55.2%
active: Potency [2] 23.5 µM | Potency [3] 29.5 µM | Potency [4] 10.5 µM | Potency [8] 18.6 µM | Potency [7] 23.5 µM

COc1ccc(C(=O)c2c(C)n(CCN3CCOCC3)c3cc(I)ccc23)cc1
active: Potency [2] 13.2 µM | Potency [3] 9.34 µM | Potency [4] 8.33 µM | Potency [8] 6.61 µM | Potency [7] 9.34 µM
inactive: activation [1] 27.2% | Potency [6]

COC[C@@H](NC(C)=O)C(=O)NCc1ccccc1
inactive: activation [1] -5.83% | viability [2] 112% | Potency [3] | Potency [5] | Potency [6] | Potency [7]

CSCC[C@@H](NC(=O)[C@@H](Cc1ccccc1)NC(=O)CNC(=O)CNC(=O)[C@@H](N)Cc1ccc(O)cc1)C(=O)O
inactive: activation [1] 22.9% | viability [2] 119% | Potency [4] | Potency [8] | Potency [7]

CCCCCC[C@H]1C(=O)O[C@H](C)[C@H](NC(=O)c2cccc(NC=O)c2O)C(=O)O[C@@H](C)[C@@H]1OC(=O)CC(C)C
inactive: activation [1] -21.7%
active: Potency [8] 0.263 µM

CC(C)(O)C(=O)Nc1ccc([N+](=O)[O-])c(C(F)(F)F)c1
inactive: activation [1] -14.4% | Potency [6]
active: Potency [2] 23.5 µM

Cc1sc2c(c1C)C(c1ccc(Cl)cc1)=N[C@@H](CC(=O)OC(C)(C)C)c1nnc(C)n1-2
inactive: activation [1] -35.4% and 15.6%
active: Potency [2] 0.59 µM | Potency [5] 0.662 µM | Potency [6] 0.742 µM | Potency [8] 0.662 µM

C[N+]1(C)CCN(c2ccccc2)CC1
inactive: Potency [9] | Potency [10]

NC1CCc2cc(O)c(O)cc2C1 (stereo not given)
inactive: Potency [10] | Potency [11] | Potency [13]
active: Potency [12] 11.3 µM

CC(Cc1ccc(OCC(=O)O)cc1)NCC(O)c1cccc(Cl)c1 (stereo not given)
inactive: Potency [10] | Potency [14]

Ic1ccccc1CNC1C2CCN(CC2)C1C(c1ccccc1)c1ccccc1 (stereo not given)
inactive: Potency [10] | Potency [14]

Cc1cc(C(=O)CN2CCCC2)c(C)n1-c1ccc(F)cc1
inactive: Potency [15] | Potency [11] | Potency [16] | Potency [12] | Potency [14] | Potency [17]

NC(N)=Nc1ccc2[nH]c3c(c2c1)C[C@@]1(O)[C@H]2Cc4ccc(O)c5c4[C@@]1(CCN2CC1CC1)[C@H]3O5
inactive: Potency [10]

CC(C)N(CCC(C(N)=O)(c1ccccc1)c1ccccn1)C(C)C (stereo not given)
inactive: Potency [10] | Potency [16] | Potency [14] | Potency [17]

CC(NC(C)(C)C)C(=O)c1cccc(Cl)c1 (stereo not given)
inactive: Potency [9] | Potency [10] | Potency [16] | Potency [14] | Potency [17] | Potency [3] | Potency [4] | Potency [8] | Potency [7]

C=CCN1CCC23c4c5ccc(O)c4O[C@H]2C(=O)CC[C@@]3(O)C1C5 (stereo not given in full)
inactive: Potency [10] | Potency [14]

CN1C(=O)CCS(=O)(=O)C1c1ccc(Cl)cc1 (stereo not given)
inactive: Potency [10] | Potency [14] | viability [2] 123% | Potency [3] | Potency [4] | Potency [6] | Potency [8]

CNc1ccc2oc(C[C@H]3O[C@@]4(CC[C@H]3C)O[C@H]([C@H](C)C(=O)c3ccc[nH]3)[C@H](C)C[C@H]4C)nc2c1C(=O)O
inactive: Potency [10] | Potency [14]

CCCN1CCC[C@@H](c2cccc(O)c2)C1
inactive: Potency [10] | Potency [14]
